Assay results taken from the supplement of paper PMC10849652.
The full data set covers some 7,900 targets. This sample favours those with a hit. About 0.6% of all pairs of compound and target were hits. A number with no mark means an inactive call.

Experiments:
Experiment in all cases: log2 fold change, soluble protein after heating vs DMSO (PISA); higher = thermal stabilisation; K562 cells, 10 uM, 30 min; active = over 0.2 and 3.5 SD of the protein, either way, in both replicates (recomputed)
[1] = compound: NC(=O)Nc1cc(-c2cccc(F)c2)sc1C(=O)N[C@H]1CCCNC1
Summary of the method: (§1)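 K562 cells (2×10^6 cells/mL) were treated with 10 μM compound for 30 min, and aliquots were heated for 3 min over 48°C-58°C. Pooled aliquots were extracted in PBS with 0.5% NP-40 at 4°C, and the supernatant after 21,000xg for 90 min was measured by TMTpro 16plex LC-MS/MS with channel sums equalised. Reported thermal stability, relative to control samples and from duplicates, is a log2 fold change.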

[2] = compound: NC(=O)c1cnc(N[C@@H]2CCCC[C@@H]2N)nc1Nc1cccc(-n2nccn2)c1
Summary of the method: as §1

[3] = compound: NC1(c2ccc(-c3nc4ccn5c(=O)[nH]nc5c4cc3-c3ccccc3)cc2)CCC1
Summary of the method: as §1

[4] = compound: NCC(=O)Nc1ccc(-n2nc(C(F)(F)F)cc2-c2ccc3c(ccc4ccccc43)c2)cc1
Summary of the method: as §1

[5] = compound: Nc1ccccc1NC(=O)c1ccc(CNC(=O)OCc2cccnc2)cc1 [entinostat]
Summary of the method: as §1

[6] = compound: O=C(CCCCCCC(=O)Nc1ccccc1)NO [vorinostat]
Summary of the method: as §1

[7] = compound: O=C(CCCCCCNC(=O)c1cnc(N(c2ccccc2)c2ccccc2Cl)nc1)NO [citarinostat]
Summary of the method: as §1

[8] = compound: O=C(O)c1ccc2c(c1)nc(Nc1cccc(Cl)c1)c1ccncc12 [silmitasertib]
Summary of the method: as §1

[9] = compound: O=C1NC(=O)C(c2cnc3ccccn23)=C1c1cn2c3c(cc(F)cc13)CN(C(=O)N1CCCCC1)CC2
Summary of the method: as §1

[10] = compound: c1cc(OCCN2CCCCC2)cc(-c2n[nH]c3ccc(-c4nnc[nH]4)cc23)c1
Summary of the method: as §1

UniProt P60842, sequence (P60842 whole entry, looked up): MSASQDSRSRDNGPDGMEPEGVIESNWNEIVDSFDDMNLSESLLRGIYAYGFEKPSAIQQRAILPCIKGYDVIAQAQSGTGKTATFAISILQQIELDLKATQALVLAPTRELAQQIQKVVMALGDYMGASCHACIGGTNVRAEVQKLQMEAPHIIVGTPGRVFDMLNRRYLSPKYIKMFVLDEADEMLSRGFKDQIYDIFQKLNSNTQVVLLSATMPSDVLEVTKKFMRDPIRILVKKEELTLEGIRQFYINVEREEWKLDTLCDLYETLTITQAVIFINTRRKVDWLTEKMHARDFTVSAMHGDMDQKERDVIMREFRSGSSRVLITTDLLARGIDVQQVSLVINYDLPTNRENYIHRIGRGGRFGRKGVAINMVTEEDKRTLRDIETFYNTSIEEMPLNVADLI
UniProt Q9NZJ5, sequence (Q9NZJ5 whole entry, looked up): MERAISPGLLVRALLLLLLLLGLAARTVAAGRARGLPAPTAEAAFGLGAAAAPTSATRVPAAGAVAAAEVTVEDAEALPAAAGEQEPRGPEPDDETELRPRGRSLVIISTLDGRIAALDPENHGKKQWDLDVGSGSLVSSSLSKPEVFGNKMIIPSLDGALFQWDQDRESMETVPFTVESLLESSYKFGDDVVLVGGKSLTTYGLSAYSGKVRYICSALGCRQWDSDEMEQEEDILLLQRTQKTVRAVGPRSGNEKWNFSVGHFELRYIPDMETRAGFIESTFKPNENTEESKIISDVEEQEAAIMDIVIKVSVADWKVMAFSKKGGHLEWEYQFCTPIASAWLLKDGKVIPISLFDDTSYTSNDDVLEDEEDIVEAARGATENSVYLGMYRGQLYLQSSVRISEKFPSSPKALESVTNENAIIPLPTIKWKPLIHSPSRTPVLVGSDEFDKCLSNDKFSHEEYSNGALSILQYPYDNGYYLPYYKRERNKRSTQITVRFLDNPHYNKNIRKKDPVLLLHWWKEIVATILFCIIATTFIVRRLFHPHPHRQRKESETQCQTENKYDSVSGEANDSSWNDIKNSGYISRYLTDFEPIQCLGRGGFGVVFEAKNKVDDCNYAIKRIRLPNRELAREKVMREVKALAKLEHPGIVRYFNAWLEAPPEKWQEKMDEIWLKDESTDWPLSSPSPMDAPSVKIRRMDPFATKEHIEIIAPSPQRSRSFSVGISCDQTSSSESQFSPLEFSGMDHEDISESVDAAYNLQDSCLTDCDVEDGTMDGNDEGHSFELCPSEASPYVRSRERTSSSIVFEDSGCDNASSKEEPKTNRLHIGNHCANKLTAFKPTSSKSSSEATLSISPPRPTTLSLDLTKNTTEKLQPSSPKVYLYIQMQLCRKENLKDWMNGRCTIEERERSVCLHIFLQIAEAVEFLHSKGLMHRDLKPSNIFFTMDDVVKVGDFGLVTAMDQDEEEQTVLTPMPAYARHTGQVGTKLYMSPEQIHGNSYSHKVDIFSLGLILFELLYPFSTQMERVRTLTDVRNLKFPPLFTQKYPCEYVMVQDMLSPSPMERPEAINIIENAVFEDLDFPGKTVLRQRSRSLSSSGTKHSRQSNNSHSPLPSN
UniProt Q2TBE0, sequence (Q2TBE0 whole entry, looked up): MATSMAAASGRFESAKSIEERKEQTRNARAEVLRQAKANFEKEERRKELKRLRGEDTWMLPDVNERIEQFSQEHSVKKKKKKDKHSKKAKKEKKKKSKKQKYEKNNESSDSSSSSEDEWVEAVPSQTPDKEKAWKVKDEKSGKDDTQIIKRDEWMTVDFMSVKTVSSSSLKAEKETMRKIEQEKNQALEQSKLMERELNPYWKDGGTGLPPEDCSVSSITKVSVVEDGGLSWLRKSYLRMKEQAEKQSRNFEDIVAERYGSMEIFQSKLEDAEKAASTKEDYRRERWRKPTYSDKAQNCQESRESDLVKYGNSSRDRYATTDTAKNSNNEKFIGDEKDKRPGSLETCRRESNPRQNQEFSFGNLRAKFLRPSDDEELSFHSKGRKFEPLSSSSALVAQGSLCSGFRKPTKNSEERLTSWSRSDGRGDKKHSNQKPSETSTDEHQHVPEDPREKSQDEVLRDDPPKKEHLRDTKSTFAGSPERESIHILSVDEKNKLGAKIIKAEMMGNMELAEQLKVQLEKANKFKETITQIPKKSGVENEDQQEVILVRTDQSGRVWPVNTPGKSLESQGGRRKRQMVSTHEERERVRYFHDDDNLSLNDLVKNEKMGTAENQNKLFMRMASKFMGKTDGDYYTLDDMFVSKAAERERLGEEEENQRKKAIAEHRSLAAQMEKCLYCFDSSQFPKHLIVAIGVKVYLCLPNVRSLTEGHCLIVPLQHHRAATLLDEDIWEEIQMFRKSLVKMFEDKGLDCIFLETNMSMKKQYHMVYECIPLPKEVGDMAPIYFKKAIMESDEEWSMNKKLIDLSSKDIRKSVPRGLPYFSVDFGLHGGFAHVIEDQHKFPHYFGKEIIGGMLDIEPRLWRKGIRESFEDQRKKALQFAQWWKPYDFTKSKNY
UniProt Q07973, sequence (Q07973 whole entry, looked up): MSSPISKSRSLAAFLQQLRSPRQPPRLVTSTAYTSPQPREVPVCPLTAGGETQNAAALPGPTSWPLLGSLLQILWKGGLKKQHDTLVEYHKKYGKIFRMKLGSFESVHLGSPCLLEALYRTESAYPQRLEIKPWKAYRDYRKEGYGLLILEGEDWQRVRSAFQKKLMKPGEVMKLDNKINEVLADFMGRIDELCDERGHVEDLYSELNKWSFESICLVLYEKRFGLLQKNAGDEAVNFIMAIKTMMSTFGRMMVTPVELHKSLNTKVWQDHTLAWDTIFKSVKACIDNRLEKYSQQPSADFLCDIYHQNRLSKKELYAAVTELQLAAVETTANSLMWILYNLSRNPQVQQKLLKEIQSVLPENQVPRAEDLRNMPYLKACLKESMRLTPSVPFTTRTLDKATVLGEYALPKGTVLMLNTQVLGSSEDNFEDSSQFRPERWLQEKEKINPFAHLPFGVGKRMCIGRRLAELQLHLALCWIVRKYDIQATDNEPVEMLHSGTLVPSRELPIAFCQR
UniProt P80370, sequence (P80370 whole entry, looked up): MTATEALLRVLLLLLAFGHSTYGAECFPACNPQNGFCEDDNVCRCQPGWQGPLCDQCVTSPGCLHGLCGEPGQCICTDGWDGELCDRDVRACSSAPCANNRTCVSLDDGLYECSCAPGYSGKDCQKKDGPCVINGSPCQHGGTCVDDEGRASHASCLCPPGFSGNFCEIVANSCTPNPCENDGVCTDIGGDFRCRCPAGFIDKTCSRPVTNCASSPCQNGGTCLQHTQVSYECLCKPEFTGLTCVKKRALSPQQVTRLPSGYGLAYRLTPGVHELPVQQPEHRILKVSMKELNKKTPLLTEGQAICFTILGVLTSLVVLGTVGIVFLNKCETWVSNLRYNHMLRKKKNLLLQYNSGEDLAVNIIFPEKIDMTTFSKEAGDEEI
UniProt Q5T6F0, sequence (Q5T6F0 whole entry, looked up): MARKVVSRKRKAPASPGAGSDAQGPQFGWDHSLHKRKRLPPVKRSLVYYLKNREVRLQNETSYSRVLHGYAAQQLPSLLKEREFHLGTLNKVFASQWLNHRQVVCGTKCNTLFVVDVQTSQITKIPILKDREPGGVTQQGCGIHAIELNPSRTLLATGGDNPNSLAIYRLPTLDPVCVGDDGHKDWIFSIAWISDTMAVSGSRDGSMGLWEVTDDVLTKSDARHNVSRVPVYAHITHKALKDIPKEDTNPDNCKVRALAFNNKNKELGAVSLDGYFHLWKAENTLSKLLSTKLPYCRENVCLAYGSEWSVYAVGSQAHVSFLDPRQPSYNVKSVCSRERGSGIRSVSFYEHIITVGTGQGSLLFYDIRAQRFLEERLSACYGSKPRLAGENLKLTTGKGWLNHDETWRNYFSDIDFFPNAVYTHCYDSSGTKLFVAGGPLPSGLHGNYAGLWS
UniProt Q9Y6B2, sequence (Q9Y6B2 whole entry, looked up): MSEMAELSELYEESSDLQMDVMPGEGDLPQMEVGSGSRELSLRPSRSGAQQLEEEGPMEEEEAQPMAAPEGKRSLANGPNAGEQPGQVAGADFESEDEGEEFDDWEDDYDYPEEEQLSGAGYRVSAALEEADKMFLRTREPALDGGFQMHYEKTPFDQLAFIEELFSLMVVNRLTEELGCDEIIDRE
UniProt P54760, sequence (P54760 whole entry, looked up): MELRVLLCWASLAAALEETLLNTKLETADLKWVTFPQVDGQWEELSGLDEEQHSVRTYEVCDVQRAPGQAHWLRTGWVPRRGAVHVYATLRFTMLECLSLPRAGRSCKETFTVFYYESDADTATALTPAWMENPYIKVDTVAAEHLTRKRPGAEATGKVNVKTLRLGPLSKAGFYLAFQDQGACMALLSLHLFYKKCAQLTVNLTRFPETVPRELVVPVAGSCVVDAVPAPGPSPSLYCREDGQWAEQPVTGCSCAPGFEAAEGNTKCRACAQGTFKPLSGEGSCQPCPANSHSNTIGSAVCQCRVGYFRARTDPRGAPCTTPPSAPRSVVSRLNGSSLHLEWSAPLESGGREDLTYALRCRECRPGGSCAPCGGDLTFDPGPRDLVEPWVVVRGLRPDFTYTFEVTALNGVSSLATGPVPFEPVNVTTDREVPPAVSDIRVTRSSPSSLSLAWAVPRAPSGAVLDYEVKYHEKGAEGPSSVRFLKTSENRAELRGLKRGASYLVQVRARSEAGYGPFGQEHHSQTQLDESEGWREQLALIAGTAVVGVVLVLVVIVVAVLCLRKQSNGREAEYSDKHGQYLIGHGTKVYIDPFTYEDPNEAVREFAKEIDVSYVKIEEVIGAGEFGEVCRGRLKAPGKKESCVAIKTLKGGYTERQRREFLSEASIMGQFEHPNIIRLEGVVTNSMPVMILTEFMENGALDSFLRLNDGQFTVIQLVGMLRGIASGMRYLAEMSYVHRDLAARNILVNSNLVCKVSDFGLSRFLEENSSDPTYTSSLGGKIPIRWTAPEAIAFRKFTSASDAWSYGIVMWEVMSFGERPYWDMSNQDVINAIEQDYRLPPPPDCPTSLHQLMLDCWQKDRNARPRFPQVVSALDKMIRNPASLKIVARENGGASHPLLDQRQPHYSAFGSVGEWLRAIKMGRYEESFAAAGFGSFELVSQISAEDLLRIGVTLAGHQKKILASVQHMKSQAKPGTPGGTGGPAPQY

Row | Target | log2 fold change [1] | log2 fold change [2] | log2 fold change [3] | log2 fold change [4] | log2 fold change [5] | log2 fold change [6] | log2 fold change [7] | log2 fold change [8] | log2 fold change [9] | log2 fold change [10]
1 | EEF1G isoform 2 (UniProt P26641) | -0.005 | -0.039 | -0.1 | 0.011 | 0.036 | 0.059 | 0.035 | 0.014 | 0.003 | -0.046
2 | ELOC (UniProt Q15369) | -0.008 | -0.011 | -0.015 | -0.008 | 0.024 | 0.024 | 0.036 | -0.007 | -0.107 | -0.053
3 | DUS2 (UniProt Q9NX74) | 0.051 | -0.066 | -0.091 | -0.004 | 0.008 | 0.041 | 0.124 | 0.092 | -0.424 (active) | 0.038
4 | DSN1 (UniProt Q9H410) | -0.026 | -0.057 | -0.166 | -0.037 | 0.076 |  | 0.021 | 0.025 | -0.032 | -0.081
5 | DNM2 (UniProt P50570) | -0.019 | -0.037 | -0.153 | -0.023 | 0.005 | 0.03 | 0.051 | -0.054 | 0.008 | -0.014
6 | EIF4A1 (UniProt P60842) | 0.148 | -0.08 | -0.029 | -0.044 | 0.079 | 0.068 | 0.088 | -0.01 | -0.01 | -0.05
7 | FAM241A (UniProt Q8N8J7) | 0.661 (active) | -0.033 | -0.032 | -0.004 | 0.424 (active) | -0.005 | -0.09 | 0.045 |  | -0.058
8 | DDX46, A0A0C4DG89 |  |  | -0.177 |  |  |  |  | -0.288 | -0.148 | 
9 | CTNNBL1 (UniProt Q8WYA6) |  |  |  | 0.175 |  |  | 0.057 |  |  | -0.068
10 | DDB1 isoform 2 (UniProt Q16531) | -0.295 |  |  |  | -0.237 | -0.032 | -0.203 |  | -0.09 | -0.12
11 | ELOVL7 (UniProt A1L3X0) |  | -0.001 |  |  |  |  |  |  | -0.09 | 
12 | EID1 (UniProt Q9Y6B2) | -0.078 |  | -0.055 |  | 0.086 | -0.457 |  | -0.156 | -0.652 | 
13 | DNAH10 (UniProt Q8IVF4) | 0.057 |  | -0.045 | 0.026 | -0.041 | 0.083 | 0.242 | -0.101 | -0.102 | 0.172
14 | ENTPD7 (UniProt Q9NQZ7) | 0.024 |  | -0.052 |  | 0.236 |  | 0.131 | -0.357 | -0.098 | -0.138
15 | DERPC (UniProt P0CG12) |  |  | 0.008 | -0.16 |  | -0.042 | -0.049 | -0.024 |  | -0.045
16 | EHBP1 (UniProt Q8NDI1) |  | -0.092 | 0.017 |  |  | -0.034 | -0.009 | 0.087 |  | -0.14
17 | FAM160A2 isoform 2 (UniProt Q8N612) |  |  | 0.158 | -0.26 |  | -0.009 | -0.154 | 0.057 | 0.026 | 0.068
18 | FAM135A (UniProt Q9P2D6) | 0.069 |  |  | -0.024 | -0.03 |  |  |  | -0.088 | 
19 | ELMO1 (UniProt Q92556) | -0.07 |  | -0.146 | -0.316 | 0.093 |  |  | 0.04 | -0.104 | 
20 | DENND1A isoform 6 (UniProt Q8TEH3) |  |  |  | -0.119 |  |  |  |  |  | 
21 | ELF1 (UniProt P32519) | -0.124 | -0.044 |  |  | -0.11 |  | -0.089 |  | -0.075 | -0.18
22 | DNM2 isoform 4 (UniProt P50570) | -0.033 |  | -0.318 |  | 0.342 | -0.068 | -0.113 | 0.116 | 0.19 | 0.06
23 | DCAF12 (UniProt Q5T6F0) | -0.025 |  | -0.201 |  | -0.003 | -0.021 | -0.033 | 0.051 |  | 0.055
24 | CWF19L2 (UniProt Q2TBE0) | 0.129 | 0.013 |  |  | -0.134 | -0.184 | 0.13 |  |  | -0.001

Row | Target | log2 fold change [1] | log2 fold change [2] | log2 fold change [3] | log2 fold change [4] | log2 fold change [5] | log2 fold change [6] | log2 fold change [7] | log2 fold change [8] | log2 fold change [9] | log2 fold change [10]
25 | ENTR1 (UniProt Q96C92) |  |  |  | -0.284 |  |  |  |  |  | 
26 | EIF2AK3 (UniProt Q9NZJ5) |  | 0.056 | -0.211 |  |  | -0.02 | -0.039 | -0.085 | 0.127 | 0.097
27 | EEF2K (UniProt O00418) |  |  | -0.119 | -0.114 |  | 0.19 | -0.05 | 0.216 | 0.178 | 0.012
28 | EDRF1 (UniProt Q3B7T1) | -0.062 |  | -0.044 |  | -0.055 | 0.083 | -0.044 | -0.031 | -0.057 | -0.103
29 | CTSS (UniProt P25774) | -0.054 |  |  | 0.053 | -0.013 | 0.15 | 0.19 |  |  | -0.089
30 | EEF1D isoform 3 (UniProt P29692) |  |  | 0.2 |  |  |  |  | -0.401 |  | 
31 | EPHB4 (UniProt P54760) | -0.207 |  | -0.102 |  | 0.122 |  |  | 0.18 |  | 
32 | DHPS (UniProt M0R1T2) | 0.063 |  |  |  | 0.072 |  |  |  |  | 
33 | FADS1 (UniProt F5GYH4) |  |  |  | -0.191 |  |  |  |  |  | 
34 | FAM117B (UniProt Q6P1L5) |  | -0.159 |  | 0.229 |  | 0.059 | -0.047 |  | -0.144 | 0.105
35 | DNAJB1 (UniProt M0R128) |  |  |  | -0.151 |  |  |  |  |  | 
36 | DCAF4 (UniProt Q8WV16) | -0.046 |  | -0.127 |  | 0.005 | 0.238 | -0.1 | 0.066 | -0.096 | -0.094
37 | DOP1A (UniProt Q5JWR5) |  |  | 0.106 | -0.051 |  |  |  | -0.056 | 0 | 
38 | F2RL3 (UniProt Q96RI0) |  | 0.003 |  | -0.085 |  |  |  |  |  | 
39 | DLK1 (UniProt P80370) |  |  |  | -0.061 |  |  | -0.018 |  | -0.109 | -0.203
40 | DNAL1 (UniProt Q4LDG9) |  | 0.035 |  | 0.05 |  |  |  |  | -0.26 | 
41 | ERF (UniProt P50548) | -0.53 |  |  |  | -0.019 | 0.023 |  |  | -0.273 | 
42 | EIF4G1 (UniProt Q04637) |  | -0.14 |  | -0.075 |  | 0.085 |  |  |  | 
43 | CYP24A1 (UniProt Q07973) |  | 0.045 | 0.43 | 0.21 |  | 0.067 | -0.002 | 0.099 |  | 0.109
44 | DNAJC24 (UniProt Q6P3W2) | 0.023 |  | 0.011 | -0.129 | 0.055 |  | 0.102 | 0.052 | -0.059 | -0.169
45 | EPHX2 (UniProt E5RI53) |  |  |  |  |  |  |  |  | -0.058 | 
46 | DNAH5 (UniProt Q8TE73) | -0.029 |  | -0.077 | 0.016 | -0.037 | -0.103 | 0.047 | 0.001 | 0.014 | 0.029
47 | DOLPP1 (UniProt Q86YN1) |  | -0.102 | -0.053 | -0.003 |  |  | 0.075 | 0.008 |  | -0.007
